13 compounds from ChEMBL document CHEMBL2218924, “A broad activity screen in support of a chemogenomic map for kinase signalling research and drug discovery” (Biochem J, 2013) can be followed below.

For experiment [1], the target named is T1, Casein kinase II (Homo sapiens) (UniProt P67870+P68400+P19784). Particulars: at 1 µM.
Experiment [2] deals with T1, Casein kinase II (Homo sapiens). The note with it: at 10 µM.
Experiment [3] deals with Casein kinase II subunit alpha' (Homo sapiens) (UniProt P19784). Particulars: at 1 µM.
Experiment [4] has the same target. Particulars: at 10 µM.
Experiment [5] deals with Dual specificity protein kinase CLK2 (Homo sapiens) (UniProt P49760). The note with it: at 1 µM.
The target is the same in experiment [6]. Particulars: at 10 µM.
Experiment [7] addresses Dual specificity protein kinase CLK3 (Homo sapiens) (UniProt P49761). The note with it: at 1 µM.
For experiment [8] the target is unchanged. Particulars: at 10 µM.
The target of experiment [9] is Tyrosine-protein kinase CSK (Homo sapiens) (UniProt P41240). Particulars: at 1 µM.
For experiment [10] the target is unchanged. Particulars: at 10 µM.
For experiment [11], the target named is Calcium/calmodulin-dependent protein kinase type 1 (Homo sapiens) (UniProt Q14012). Particulars: at 1 µM.
For experiment [12] the target is unchanged. Particulars: at 10 µM.
The target of experiment [13] is Calcium/calmodulin-dependent protein kinase type II subunit beta (Homo sapiens) (UniProt Q13554). Particulars: at 1 µM.
Experiment [14] has the same target. Particulars: at 10 µM.
Experiment [15] addresses Calcium/calmodulin-dependent protein kinase type II subunit gamma (Homo sapiens) (UniProt Q13555). The note with it: at 1 µM.
Experiment [16] has the same target. Particulars: at 10 µM.
The target of experiment [17] is Calcium/calmodulin-dependent protein kinase type II subunit delta (Homo sapiens) (UniProt Q13557). Particulars: at 1 µM.
Experiment [18] shares this target. Particulars: at 10 µM.
The target of experiment [19] is T2, Calcium/calmodulin-dependent protein kinase type IV (Homo sapiens) (UniProt Q16566).
T2 sequence (whole entry): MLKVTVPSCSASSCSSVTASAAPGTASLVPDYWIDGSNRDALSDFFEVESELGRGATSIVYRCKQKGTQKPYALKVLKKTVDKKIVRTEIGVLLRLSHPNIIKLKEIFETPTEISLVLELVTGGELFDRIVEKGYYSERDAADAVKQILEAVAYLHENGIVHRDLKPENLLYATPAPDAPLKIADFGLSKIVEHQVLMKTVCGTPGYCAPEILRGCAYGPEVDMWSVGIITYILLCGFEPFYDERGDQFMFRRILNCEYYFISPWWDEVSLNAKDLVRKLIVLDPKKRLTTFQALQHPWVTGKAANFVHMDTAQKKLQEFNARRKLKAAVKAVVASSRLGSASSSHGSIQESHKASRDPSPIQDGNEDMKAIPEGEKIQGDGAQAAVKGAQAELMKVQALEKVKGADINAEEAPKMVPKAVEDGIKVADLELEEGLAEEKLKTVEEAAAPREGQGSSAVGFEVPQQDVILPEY
Particulars: at 1 µM.

The target of experiment [20] is T2, Calcium/calmodulin-dependent protein kinase type IV (Homo sapiens). Particulars: at 10 µM.

Molecules are shown by their SMILES.

One may read the residual activity as the signal under treatment as a percentage of the control signal.

Dual specificity protein kinase CLK3 (Homo sapiens), sequence (P49761 whole entry, looked up): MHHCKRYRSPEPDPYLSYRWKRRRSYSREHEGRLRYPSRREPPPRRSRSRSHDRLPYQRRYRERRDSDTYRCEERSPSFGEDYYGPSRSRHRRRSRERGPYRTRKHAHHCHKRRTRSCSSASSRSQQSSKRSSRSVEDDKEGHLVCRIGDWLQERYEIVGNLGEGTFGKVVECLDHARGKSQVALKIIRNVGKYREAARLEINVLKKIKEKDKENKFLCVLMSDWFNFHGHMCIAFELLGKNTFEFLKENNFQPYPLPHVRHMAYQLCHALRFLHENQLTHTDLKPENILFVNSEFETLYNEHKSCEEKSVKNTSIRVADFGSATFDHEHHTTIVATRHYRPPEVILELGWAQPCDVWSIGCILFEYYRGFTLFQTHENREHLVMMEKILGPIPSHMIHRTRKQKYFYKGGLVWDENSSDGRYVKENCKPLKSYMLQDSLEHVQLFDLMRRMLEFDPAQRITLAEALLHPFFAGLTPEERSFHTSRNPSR
Calcium/calmodulin-dependent protein kinase type 1 (Homo sapiens), sequence (Q14012 whole entry, looked up): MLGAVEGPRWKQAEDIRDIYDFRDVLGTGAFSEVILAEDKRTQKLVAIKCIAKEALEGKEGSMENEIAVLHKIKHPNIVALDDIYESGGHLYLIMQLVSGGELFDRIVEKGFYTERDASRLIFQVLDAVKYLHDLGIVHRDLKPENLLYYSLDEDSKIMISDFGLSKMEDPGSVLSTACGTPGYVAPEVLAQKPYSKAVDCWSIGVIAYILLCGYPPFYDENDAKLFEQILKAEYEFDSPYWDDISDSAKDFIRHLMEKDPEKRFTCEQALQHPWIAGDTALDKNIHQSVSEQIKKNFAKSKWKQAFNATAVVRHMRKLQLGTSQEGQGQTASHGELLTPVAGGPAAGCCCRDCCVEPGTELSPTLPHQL
Calcium/calmodulin-dependent protein kinase type II subunit beta (Homo sapiens), sequence (Q13554 whole entry): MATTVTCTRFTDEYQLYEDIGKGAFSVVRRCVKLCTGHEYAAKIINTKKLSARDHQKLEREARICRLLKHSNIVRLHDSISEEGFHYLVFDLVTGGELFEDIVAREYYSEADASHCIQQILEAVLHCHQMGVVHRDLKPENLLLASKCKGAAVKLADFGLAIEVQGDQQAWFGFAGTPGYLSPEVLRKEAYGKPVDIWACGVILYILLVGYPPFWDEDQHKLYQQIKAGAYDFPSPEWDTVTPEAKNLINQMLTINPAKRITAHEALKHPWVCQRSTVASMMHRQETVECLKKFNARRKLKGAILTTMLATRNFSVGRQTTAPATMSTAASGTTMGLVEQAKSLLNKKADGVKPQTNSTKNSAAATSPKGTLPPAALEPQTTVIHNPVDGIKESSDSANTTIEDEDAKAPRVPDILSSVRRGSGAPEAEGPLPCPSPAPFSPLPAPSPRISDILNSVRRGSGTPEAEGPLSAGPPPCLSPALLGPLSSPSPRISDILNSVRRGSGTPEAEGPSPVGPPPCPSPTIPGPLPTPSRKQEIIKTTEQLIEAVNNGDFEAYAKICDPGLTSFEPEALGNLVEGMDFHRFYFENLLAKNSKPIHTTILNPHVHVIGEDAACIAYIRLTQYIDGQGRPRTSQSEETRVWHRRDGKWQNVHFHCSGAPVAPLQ
Dual specificity protein kinase CLK2 (Homo sapiens), sequence (P49760 whole entry, looked up): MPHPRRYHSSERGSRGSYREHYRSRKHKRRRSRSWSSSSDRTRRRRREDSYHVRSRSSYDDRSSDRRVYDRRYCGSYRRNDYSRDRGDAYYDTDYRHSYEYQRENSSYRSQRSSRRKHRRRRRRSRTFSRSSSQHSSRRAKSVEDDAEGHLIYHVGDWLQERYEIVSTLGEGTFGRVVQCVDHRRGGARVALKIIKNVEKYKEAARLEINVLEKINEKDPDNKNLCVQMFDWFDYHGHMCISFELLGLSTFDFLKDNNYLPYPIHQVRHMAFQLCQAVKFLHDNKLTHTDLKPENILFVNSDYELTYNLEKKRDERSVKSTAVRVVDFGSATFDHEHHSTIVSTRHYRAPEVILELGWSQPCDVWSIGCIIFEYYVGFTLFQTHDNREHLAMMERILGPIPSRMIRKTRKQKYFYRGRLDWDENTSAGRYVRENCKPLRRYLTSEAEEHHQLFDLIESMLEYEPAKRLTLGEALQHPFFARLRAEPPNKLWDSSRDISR
Tyrosine-protein kinase CSK (Homo sapiens), sequence (P41240 2-450 limits assumed): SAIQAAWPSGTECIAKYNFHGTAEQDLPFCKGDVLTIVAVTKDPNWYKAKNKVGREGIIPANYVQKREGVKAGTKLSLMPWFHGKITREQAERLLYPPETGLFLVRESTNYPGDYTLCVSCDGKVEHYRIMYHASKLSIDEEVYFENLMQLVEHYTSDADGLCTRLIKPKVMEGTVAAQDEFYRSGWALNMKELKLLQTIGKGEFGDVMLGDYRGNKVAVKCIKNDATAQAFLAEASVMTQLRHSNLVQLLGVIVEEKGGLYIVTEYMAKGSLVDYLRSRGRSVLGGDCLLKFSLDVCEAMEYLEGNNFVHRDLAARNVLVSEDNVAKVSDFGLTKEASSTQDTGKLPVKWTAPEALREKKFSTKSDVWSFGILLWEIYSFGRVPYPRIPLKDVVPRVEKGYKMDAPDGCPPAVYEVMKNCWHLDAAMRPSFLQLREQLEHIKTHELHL
Calcium/calmodulin-dependent protein kinase type II subunit delta (Homo sapiens), sequence (Q13557 whole entry): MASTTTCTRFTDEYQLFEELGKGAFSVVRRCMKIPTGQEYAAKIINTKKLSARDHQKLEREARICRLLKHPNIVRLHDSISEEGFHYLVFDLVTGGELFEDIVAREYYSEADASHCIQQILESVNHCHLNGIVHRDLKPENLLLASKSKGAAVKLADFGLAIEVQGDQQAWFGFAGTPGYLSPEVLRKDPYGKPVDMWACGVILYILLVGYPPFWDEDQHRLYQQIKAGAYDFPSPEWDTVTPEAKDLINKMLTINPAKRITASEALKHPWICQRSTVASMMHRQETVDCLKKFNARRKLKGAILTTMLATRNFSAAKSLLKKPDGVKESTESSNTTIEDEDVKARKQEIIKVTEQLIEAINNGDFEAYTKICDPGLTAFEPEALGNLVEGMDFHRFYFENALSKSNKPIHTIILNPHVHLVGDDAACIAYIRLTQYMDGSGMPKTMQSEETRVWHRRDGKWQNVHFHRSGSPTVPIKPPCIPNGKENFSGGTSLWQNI
Calcium/calmodulin-dependent protein kinase type II subunit gamma (Homo sapiens), sequence (Q13555 whole entry): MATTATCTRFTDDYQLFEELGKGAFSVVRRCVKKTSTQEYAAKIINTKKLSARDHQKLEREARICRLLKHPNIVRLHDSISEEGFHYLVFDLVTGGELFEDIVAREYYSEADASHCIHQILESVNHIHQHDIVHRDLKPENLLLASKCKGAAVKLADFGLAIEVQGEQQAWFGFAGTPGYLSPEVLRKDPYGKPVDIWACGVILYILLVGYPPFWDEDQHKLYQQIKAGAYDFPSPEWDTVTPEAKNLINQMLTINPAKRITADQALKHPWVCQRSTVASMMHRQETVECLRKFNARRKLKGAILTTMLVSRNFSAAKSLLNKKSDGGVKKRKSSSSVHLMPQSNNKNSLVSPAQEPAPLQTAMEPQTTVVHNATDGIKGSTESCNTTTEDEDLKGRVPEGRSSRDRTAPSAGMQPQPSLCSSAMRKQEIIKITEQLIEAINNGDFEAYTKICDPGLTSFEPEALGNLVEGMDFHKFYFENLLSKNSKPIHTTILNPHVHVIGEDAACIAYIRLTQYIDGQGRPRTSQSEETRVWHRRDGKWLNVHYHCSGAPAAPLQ
Casein kinase II subunit alpha' (Homo sapiens), sequence (P19784 whole entry, looked up): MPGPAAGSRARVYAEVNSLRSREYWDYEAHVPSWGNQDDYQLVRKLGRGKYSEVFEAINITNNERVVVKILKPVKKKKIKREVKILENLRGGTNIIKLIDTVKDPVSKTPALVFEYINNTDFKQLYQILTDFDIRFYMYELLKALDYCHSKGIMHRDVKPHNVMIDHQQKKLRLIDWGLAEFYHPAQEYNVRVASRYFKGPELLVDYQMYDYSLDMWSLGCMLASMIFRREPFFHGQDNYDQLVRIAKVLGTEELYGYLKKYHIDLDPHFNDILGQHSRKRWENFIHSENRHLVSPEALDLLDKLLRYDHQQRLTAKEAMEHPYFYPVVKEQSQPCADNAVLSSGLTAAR
T1 sequence (P19784 whole entry, looked up): as above
T1 sequence (P67870 whole entry, looked up): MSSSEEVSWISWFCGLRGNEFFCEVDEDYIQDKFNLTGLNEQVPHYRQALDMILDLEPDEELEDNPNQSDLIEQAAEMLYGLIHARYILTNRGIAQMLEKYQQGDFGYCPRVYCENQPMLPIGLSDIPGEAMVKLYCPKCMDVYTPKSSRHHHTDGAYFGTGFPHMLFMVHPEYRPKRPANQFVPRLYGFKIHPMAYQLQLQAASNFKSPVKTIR
T1 sequence (P68400 whole entry, looked up): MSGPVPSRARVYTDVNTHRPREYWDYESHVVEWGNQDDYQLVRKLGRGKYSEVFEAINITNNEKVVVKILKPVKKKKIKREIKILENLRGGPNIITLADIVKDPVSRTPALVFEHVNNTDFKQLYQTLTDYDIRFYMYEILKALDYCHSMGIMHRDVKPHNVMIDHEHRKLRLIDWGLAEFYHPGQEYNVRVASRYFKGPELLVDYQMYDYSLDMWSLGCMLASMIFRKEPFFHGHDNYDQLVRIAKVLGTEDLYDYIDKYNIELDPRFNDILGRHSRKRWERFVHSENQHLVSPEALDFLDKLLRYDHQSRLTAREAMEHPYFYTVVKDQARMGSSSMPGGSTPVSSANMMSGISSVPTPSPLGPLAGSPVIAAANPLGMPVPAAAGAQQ

Take `COc1ccc(OC)c2c(=S)c3ccccc3[nH]c12`: the residual activity in experiment [1] came out at 103%; in [2], 79%; in [3], 81%; in [4] it was 97%; in experiment [5], 99%; in experiment [6] it was 74%. Besides, the residual activity amounted to 90% in experiment [7]; 81% in [8]; 109% in experiment [9]; 105% in experiment [10]; 96% in experiment [11]; 77% in experiment [12]. Also, the residual activity turned out to be 92% in [13]; 54% in [14]; 90% in [15]; 54% in [16]; 95% in [17]; 62% in experiment [18]. The residual activity in experiment [19] was determined as 100%; in experiment [20], 84%.

For the compound `Nc1ccc2ncnc(NCCc3ccc(Oc4ccccc4)cc3)c2c1`, the residual activity in [1] worked out at 100%; in experiment [2], 101%; in [3], 109%; in experiment [4], 100%; in experiment [5] it was 87%; in experiment [6], 69%. Further, the residual activity in experiment [7] amounted to 94%; in experiment [8], 92%; in [9], 118%; in experiment [10], 91%; in experiment [11], 107%; in [12], 87%. In addition, the residual activity was 72% in experiment [13]; 43% in experiment [14]; 24% in [15]; 11% in [16]; 31% in experiment [17]; 14% in experiment [18]. Also, the residual activity in experiment [19] came to 108%; in [20], 106%.

For `CC(C)n1cnc2/c(=N/c3cccc(Cl)c3)nc(NCCO)[nH]c21`, the residual activity in [1] turned out to be 89%; in experiment [2], 86%; in experiment [3], 108%; in experiment [4] it was 103%; in experiment [5], 19%; in experiment [6], 6%. The residual activity in experiment [7] worked out at 55%; in experiment [8], 12%; in [9], 101%; in experiment [10], 88%; in [11] it was 87%; in [12], 71%. Moreover, the residual activity came out at 75% in experiment [13]; 41% in experiment [14]; 13% in experiment [15]; 6% in experiment [16]; 19% in experiment [17]; 11% in experiment [18]. The results for the residual activity in [19] and in [20] were 103% and 66%, respectively.

Regarding `O=C1NC(=O)/C(=C/c2ccc3c(c2)OC(F)(F)O3)S1`, the residual activity in experiment [1] worked out at 32%; in experiment [2] it was 2%; in [3], 52%; in experiment [4], 0%; in experiment [5], 116%; in experiment [6], 75%. The residual activity was 91% in [7]; 94% in experiment [8]; 121% in experiment [9]; 117% in experiment [10]; 86% in [11]; 83% in experiment [12]. For the same compound, the residual activity was 94% in experiment [13]; 71% in [14]; 102% in [15]; 86% in [16]; 106% in experiment [17]; 82% in experiment [18]. The residual activity worked out at 99% in experiment [19] and 72% in experiment [20].

Regarding `COc1cc2ncnc(Nc3ccc(O)c(Br)c3)c2cc1OC`, the residual activity was found to be 58% in experiment [1]; 44% in experiment [2]; 97% in [3]; 38% in experiment [4]; 80% in experiment [5]; 30% in [6]. Besides, the residual activity in experiment [7] came to 82%; in experiment [8] it was 118%; in experiment [9], 90%; in experiment [10], 76%; in [11] it was 104%; in [12] it was 61%. For the same compound, the residual activity in [13] amounted to 73%; in experiment [14] it was 62%; in [15], 68%; in experiment [16], 18%; in [17] it was 79%; in experiment [18], 28%. Besides, the residual activity in [19] worked out at 122%; in experiment [20], 67%.

With `Cn1nc2c3c(cccc31)C(=O)c1ccccc1-2`, the residual activity in experiment [1] stood at 87%; in [2] it was 59%; in [3], 99%; in experiment [4], 65%; in experiment [5], 86%; in experiment [6], 83%. Further, the residual activity worked out at 76% in experiment [7]; 66% in experiment [8]; 101% in [9]; 90% in experiment [10]; 75% in experiment [11]; 74% in [12]. Moreover, the residual activity in [13] was 77%; in [14], 67%; in experiment [15], 87%; in experiment [16] it was 37%; in experiment [17] it was 85%; in experiment [18], 36%. For the same compound, the residual activity in experiment [19] was determined as 96%; in [20], 62%.

Turning to `O=C(O)c1ccc2c3c1cccc3c(=O)n1c3ccccc3nc21`, the residual activity in [1] was 22%; in [2], -4%; in [3], 18%; in experiment [4], 4%; in [5] it was 77%; in experiment [6], 27%. Moreover, the residual activity in experiment [7] is 77%; in [8], 32%; in experiment [9] it was 102%; in experiment [10], 88%; in experiment [11], 108%; in [12], 117%. Besides, the residual activity was determined as 88% in experiment [13]; 51% in [14]; 88% in experiment [15]; 31% in [16]; 80% in experiment [17]; 31% in experiment [18]. Moreover, the residual activity was 94% in [19] and 21% in experiment [20].

For the compound `O=C1Nc2cc(Br)ccc2/C1=C1/Nc2ccccc2/C1=N\O`, the residual activity in experiment [1] was 94%; in [2] it was 86%; in experiment [3], 94%; in experiment [4], 57%; in experiment [5], 92%; in experiment [6], 74%. For the same compound, the residual activity was determined as 79% in [7]; 54% in experiment [8]; 94% in [9]; 89% in experiment [10]; 59% in experiment [11]; 12% in experiment [12]. Moreover, the residual activity was found to be 15% in experiment [13]; 8% in [14]; 3% in experiment [15]; 2% in experiment [16]; 1% in experiment [17]; 2% in experiment [18]. The residual activity in experiment [19] is 59%; in experiment [20], 73%.

On to `CC[n+]1c(/C=C/N(C)c2ccccc2)n(-c2ccccc2)c2ccc(-c3nc4ccccc4s3)cc21`, for which the residual activity is 109% in [1]; 105% in [2]; 134% in experiment [3]; 90% in [4]; 109% in experiment [5]; 108% in experiment [6]. Further, the residual activity in experiment [7] is 91%; in experiment [8], 58%; in [9], 103%; in experiment [10], 95%; in experiment [11], 107%; in experiment [12] it was 26%. For the same compound, the residual activity in [13] came to 93%; in experiment [14] it was 38%; in experiment [15] it was 113%; in experiment [16] it was 99%; in [17], 109%; in experiment [18], 78%. Besides, the residual activity was 124% in [19] and 95% in experiment [20].

Regarding `Oc1ccc(Nc2nc(-c3ccc(Cl)cc3)cs2)cc1`, the residual activity in [1] came to 101%; in [2], 97%; in experiment [3], 100%; in experiment [4] it was 99%; in [5], 118%; in [6], 101%. Also, the residual activity in experiment [7] was 92%; in experiment [8], 75%; in experiment [9], 98%; in [10] it was 113%; in [11] it was 94%; in experiment [12], 53%. In addition, the residual activity in experiment [13] stood at 98%; in [14], 92%; in experiment [15], 98%; in experiment [16], 89%; in [17] it was 102%; in experiment [18] it was 98%. The residual activity in experiment [19] came out at 102%; in experiment [20] it was 114%.

Turning to `Ic1cccc(CSc2nnc(-c3ccncc3)o2)c1`, the residual activity amounted to 87% in experiment [1]; 87% in [2]; 101% in [3]; 97% in [4]; 12% in experiment [5]; 13% in experiment [6]. In addition, the residual activity in [7] was determined as 65%; in experiment [8] it was 45%; in [9], 104%; in experiment [10] it was 94%; in [11] it was 97%; in experiment [12], 79%. In addition, the residual activity stood at 75% in experiment [13]; 55% in experiment [14]; 85% in [15]; 74% in experiment [16]; 73% in [17]; 65% in experiment [18]. The values for the residual activity in experiment [19] and in [20] were 106% and 100%, respectively.

Turning to `O=C1c2ccccc2-[n+]2ccc3c([nH]c4ccccc43)c21`, the residual activity in experiment [1] amounted to 87%; in experiment [2] it was 71%; in experiment [3] it was 104%; in [4], 85%; in experiment [5] it was 114%; in experiment [6], 103%. In addition, the residual activity in experiment [7] is 79%; in [8], 72%; in experiment [9] it was 86%; in experiment [10], 88%; in experiment [11], 81%; in experiment [12], 68%. The residual activity in [13] worked out at 92%; in experiment [14] it was 76%; in experiment [15] it was 103%; in experiment [16], 78%; in [17] it was 95%; in experiment [18] it was 81%. Also, the residual activity in [19] came out at 102%; in [20], 93%.

`Oc1ccc(-c2nc(-c3ccc(F)cc3)c(-c3ccncc3)[nH]2)cc1`: the residual activity in experiment [1] is 107%; in experiment [2], 107%; in [3], 122%; in experiment [4], 97%; in [5] it was 123%; in experiment [6], 104%. For the same compound, the residual activity in experiment [7] amounted to 94%; in experiment [8], 90%; in [9] it was 126%; in experiment [10], 104%; in experiment [11], 111%; in [12] it was 100%. For the same compound, the residual activity amounted to 92% in experiment [13]; 52% in experiment [14]; 110% in experiment [15]; 89% in [16]; 98% in experiment [17]; 76% in experiment [18]. The residual activity was 115% in experiment [19] and 99% in experiment [20].
